# From PubChem BioAssay
# Values joined by “and” are separate entries in the source; they are usually repeats but may differ in a detail not shown here. Identical values can stand only once. Results filed as inconclusive are left out. Active and inactive are the calls of the source. Unless noted, how the calls were made is not given here.
# Tests used:
# [1] = compounds altering circadian rhythm period length – cell-based, LOPAC library, luminescence reporter (AID 2774); conditions: circadian reporter cells, at 7 µM, actives lie on both sides;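 further: values are relative to mean of DMSO wells on each plate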
# [2] = compounds altering viability of human ES cells (AID 493140); conditions: human embryonic stem cell survival screen; stronger effect = higher value;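 further: cells exposed to compounds for four days before counting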
# [3] = system: Hepatitis C virus NS3 helicase; assay: blockers of NS3h binding to ssDNA – biochemical, fluorescence polarization, LOPAC1280 library, primary screen (AID 687035; in the data active means inhibition above about 37%); conditions: Purified HCV NS3 helicase, Cy5-dT15 ssDNA binding fluorescence polarization; stronger effect = higher value; concentration not given here
# [4] = compounds altering Cy5-DNA-NS3h complex signal – biochemical, LOPAC1280, artefact control for HCV NS3 helicase inhibitor project (AID 687037); conditions: Cy5-DNA-NS3h complex fluorescence interference counterscreen
# [5] = system: Aerobactin synthetase IucA (Klebsiella pneumoniae, hypervirulent); assay: biochemical IucA inhibition screen of LOPAC library by absorbance (AID 1346212); conditions: IucA enzyme assay, absorbance (OD) readout; stronger effect = lower value;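 tested at 8 µM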;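 further: 100% = no compound wells and 0% = no enzyme wells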
# [6] = viability loss with induced miR-34 in A549 – imaging, A549 dox-inducible miR-34, nuclei and caspase counts, primary screen (AID 1347080;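 active means compounds whose cell count with miR-34 switched on is under 0.7 times the count with it off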); conditions: A549 miR-34 inducible, Hoechst nuclei count, 48 h
# [7] = blockers of cellular phospholipid synthesis – cell-based, LOPAC library, screen 4, primary screen (AID 1347384); conditions: animal cells, phospholipid biosynthesis inhibition screen; at 10 µM
# [8] = galactose survival enhancers in mitochondrial complex I cybrids – cell-based, galactose medium, ATP luminescence, primary screen (AID 1645843;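 active means z-score of at least 1.8 in each of two replicates, scored against plate mean and spread of sample wells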;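 further: positive z means more ATP and so rescue of galactose-driven cybrid death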); conditions: complex I mutant cybrid cells, 72 h, stronger effect = higher value
# [9] = viability loss in pontine glioma line – cell-based, SU-DIPG-XIII, MIPE4.0, CellTiter-Glo, qHTS, dose response (AID 1347061; cut-off not given, nearly all actives have AC50 up to about 37 µM;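 further: cells exposed to compound for 48 hours before readout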); conditions: CellTiter-Glo ATP luminescence
# [10] = viability loss in pontine glioma line – cell-based, JHH-DIPG-1, MIPE4.0, CellTiter-Glo, qHTS, dose response (AID 1347062; cut-off not given, nearly all actives have AC50 up to about 27 µM;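 on AC50: cells exposed to compound for two days before readout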); conditions: JHH-DIPG-1 viability, CellTiter-Glo ATP luminescence
# [11] = viability loss in pontine glioma line – cell-based, SU-DIPG-IV, MIPE4.0, CellTiter-Glo, qHTS, dose response (AID 1347063; cut-off not given, nearly all actives have AC50 up to about 30 µM;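 further: compound exposure lasted 48 hours before the viability readout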); conditions: CellTiter-Glo ATP luminescence
# [12] = growth inhibition of DIPG cells – cell-based, MIPE4.0 library, CellTiter-Glo luminescence, qHTS (AID 1347066; cut-off not given, nearly all actives have AC50 up to about 30 µM;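 further: cells exposed to compound for 48 hours before readout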); conditions: SU-DIPG-VI viability, CellTiter-Glo ATP luminescence
# [13] = P. berghei load reduction in hepatocytes – cell-based, HepG2, luciferase luminescence, HepG2 viability, primary screen (AID 624349; in the data active means parasite load remaining mostly below about 12%, no sharp cut-off; inactive means mostly above about 10%;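 further: 100% = mean of DMSO negative control wells on the same plate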); conditions: P. berghei liver stage in HepG2, luciferase luminescence, concentration not given here; parasite load remaining: stronger effect = lower value; viability: measured here: HepG2 viability without parasites
# [14] = viability loss in pontine glioma line – cell-based, SU-DIPG-XIII, MIPE5.0, CellTiter-Glo, qHTS, dose response (AID 1347064; cut-off not given, nearly all actives have AC50 up to about 23 µM;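 further: cells exposed to compound for 48 hours before the viability read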); conditions: CellTiter-Glo ATP luminescence
# [15] = JHH-DIPG-1 glioma cell viability, MIPE5.0 library, CellTiter-Glo luminescence, qHTS (AID 1347067; cut-off not given, nearly all actives have AC50 up to about 26 µM;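 further: cells exposed to compound for 48 hours before readout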); conditions: JHH-DIPG-1 glioma viability, CellTiter-Glo ATP luminescence
# [16] = chitosan synthesis blockers in C. neoformans – flow cytometry, Cibacron Brilliant Red staining (AID 1347148); conditions: Cryptococcus neoformans chitosan, stronger effect = lower value; at 10 µM unless noted;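 further: compound exposure lasted three days at 37 degrees C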
# [17] = measured here: relative caspase fold change +Dox/-Dox
# [18] = measured here: total cells with miR-34 induction, stronger effect = lower value
# [19] = measured here: total cells without miR-34 induction
structure (smiles),measurement,setting,value
CN1CC[C@@]2(C)c3cc(O)ccc3N(C)C12 (stereo partly specified),period change,[1],-0.055 h (inactive)
same,survival,[2],4.58 (inactive)
same,inhibition,[3],1% (inactive)
same,fluorescence ratio (interference),[4],1 (inactive)
same,remaining activity,[5],92.9% (inactive)
same,fold change,[6]; stronger effect = lower value,1.09 (inactive)
same,fold change,[6]; [17],1.19
same,cell count,[6]; [18],8970
same,cell count,[6]; [19],8270
same,outcome,[7],inactive
same,z-score,[8],-1.04 (inactive)
Cc1nc(-c2ccc(-c3ccc(C(=O)N4CCc5cc6c(cc54)C4(CCN(C)CC4)CO6)cc3)c(C)c2)no1,period change,[1],0.165 h (inactive)
same,remaining activity,[5],96.4% (inactive)
same,outcome,[9],inactive
same,outcome,[10],inactive
same,outcome,[11],inactive
same,outcome,[12],inactive
CCCN(CCC)[C@@H]1CCc2cccc(O)c2C1,period change,[1],-0.075 h (inactive)
same,inhibition,[3],-5% (inactive)
same,fluorescence ratio (interference),[4],1 (inactive)
same,remaining activity,[5],102% (inactive)
same,fold change,[6]; stronger effect = lower value,1.11 (inactive)
same,fold change,[6]; [17],1.06
same,cell count,[6]; [18],10200
same,cell count,[6]; [19],9240
same,outcome,[7],inactive
same,z-score,[8],-0.38 (inactive)
COc1ccc2c(c[n+](C)c3c4cc5c(cc4ccc23)OCO5)c1OC,period change,[1],0.045 h (inactive)
same,parasite load remaining,[13],41.8% (inactive)
same,viability,[13],157%
same,inhibition,[3],-3% (inactive)
same,fluorescence ratio (interference),[4],0.9 (inactive)
same,remaining activity,[5],110% (inactive)
same,AC50,[9],26.4 µM (active)
same,AC50,[10],4.18 µM (active)
same,AC50,[11],5.26 µM (active)
same,AC50,[14],4.17 µM (active)
same,AC50,[12],8.33 µM (active)
same,AC50,[15],5.9 µM (active)
same,fold change,[6]; stronger effect = lower value,1.19 (inactive) and 0.771 (inactive)
same,fold change,[6]; [17],0.571 and 1.14
same,cell count,[6]; [18],525 and 1050
same,cell count,[6]; [19],442 and 1360
same,fold fluorescence,[16],7.04 [at 143.5 µM] (inactive)
same,outcome,[7],inactive
same,z-score,[8],-1.52 (inactive)
Oc1ccc2c3c1O[C@H]1c4oc5ccccc5c4C[C@@]4(O)C(C2)N(CC2CC2)CCC314 (stereo partly specified),period change,[1],0.13 h (inactive)
same,inhibition,[3],-1% (inactive)
same,fluorescence ratio (interference),[4],1 (inactive)
same,remaining activity,[5],97.5% (inactive)
same,fold change,[6]; stronger effect = lower value,1.1 (inactive)
same,fold change,[6]; [17],0.785
same,cell count,[6]; [18],10600
same,cell count,[6]; [19],9610
same,outcome,[7],inactive
same,z-score,[8],-0.595 (inactive)
CNc1ccc2oc(C[C@H]3O[C@@]4(CC[C@H]3C)O[C@H]([C@H](C)C(=O)c3ccc[nH]3)[C@H](C)C[C@H]4C)nc2c1C(=O)O,period change,[1],-0.125 h (inactive)
same,inhibition,[3],1% (inactive)
same,fluorescence ratio (interference),[4],1 (inactive)
same,remaining activity,[5],119% (inactive)
same,fold change,[6]; stronger effect = lower value,0.828 (inactive)
same,fold change,[6]; [17],1.6
same,cell count,[6]; [18],428
same,cell count,[6]; [19],516
same,outcome,[7],inactive
same,z-score,[8],-1.52 (inactive)
OCc1cnc[nH]1,period change,[1],0.065 h (inactive)
same,inhibition,[3],0% (inactive)
same,fluorescence ratio (interference),[4],1 (inactive)
same,remaining activity,[5],102% (inactive)
same,fold change,[6]; stronger effect = lower value,0.96 (inactive)
same,fold change,[6]; [17],1.56
same,cell count,[6]; [18],10400
same,cell count,[6]; [19],10800
same,outcome,[7],inactive
same,z-score,[8],0.255 (inactive)
